Drawing on PubChem BioAssay (NCATS), this text covers Potency for 27 molecules.

Test [1] has as its target Aldehyde dehydrogenase, mitochondrial (Homo sapiens) (UniProt P05091). The experiment in a line: qHTS for Inhibitors of the Aldehyde Dehydrogenase Family (ALDH2) Primary screen (AID 2061308). Further: nearly all actives have a fitted effect of over 55% in size.
Test [2] has as its target Retinaldehyde dehydrogenase 3 (Homo sapiens) (UniProt P47895). Nature of the test: qHTS for Inhibitors of the Aldehyde Dehydrogenase Family (ALDH1A3) Validation screen (AID 2061312; further: nearly all actives have a fitted effect of over 45% in size; further: potency means the concentration at half of the fitted maximal effect). (In qHTS, concentration-response curves come from the screen itself.)
The target is the same in test [3]. The experiment in a line: qHTS for Inhibitors of the Aldehyde Dehydrogenase Family (ALDH1A3) Primary screen (AID 2061315).
Test [4] in a line: BET inhibitor-based combinations targeting novel dependencies in MECOM-rearranged (r) AML: SET-2 cell line (AID 2202231). Further: potency means the concentration at half of the fitted maximal effect; nearly all actives have a fitted effect of over 35% in size. As to conditions: SET-2 AML cells viability, CellTiter-Glo luminescence, 48 h; viability: stronger effect = lower value, concentration not given here. Put shortly: (§1)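 Each compound was tested at eleven concentrations on cells seeded at 500/well. After two days' incubation, ATP-based luminescence reported viability; responses relative to DMSO and blank wells yielded AUC and cell-line-centred Z-AUC.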
Background: Cellular ATP, detected with luciferase, serves as a proxy for viable cell number.

Test [5] in a line: BET inhibitor-based combinations targeting novel dependencies in MECOM-rearranged (r) AML: OCI-AML3 cell line (AID 2202232). Further: potency means the concentration at half of the fitted maximal effect; nearly all actives have a fitted effect of over 35% in size. Particulars: Potency: OCI-AML3 viability. Put shortly: as §1
A short description of test [6]: BET inhibitor-based combinations targeting novel dependencies in MECOM-rearranged (r) AML: MV-4-11 cell line (AID 2202233). Further: potency means the concentration at half of the fitted maximal effect; nearly all actives have a fitted effect of over 45% in size. Put shortly: (§2)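 First, 500 cells per well were seeded; next, drugs were pinned as 11-point doses; then plates sat 48 hr in the incubator; finally CellTiter-Glo was added and luminescence read, with AUC and Z-AUC computed.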
The nature of test [7]: BET inhibitor-based combinations targeting novel dependencies in MECOM-rearranged (r) AML: HNT-34 cell line (AID 2202234). Further: potency means the concentration at half of the fitted maximal effect; nearly all actives have a fitted effect of over 35% in size. Put shortly:
as §2

Test [8] is described as follows: BET inhibitor-based combinations targeting novel dependencies in MECOM-rearranged (r) AML: UCSD-AML1 cell line (AID 2202235). Further: potency means the concentration at half of the fitted maximal effect; nearly all actives have a fitted effect of over 40% in size. Summed up: as §2
The nature of test [9]: BET inhibitor-based combinations targeting novel dependencies in MECOM-rearranged (r) AML: AML-191 cell line (AID 2202236; further: potency means the concentration at half of the fitted maximal effect; nearly all actives have a fitted effect of over 35% in size). Summed up:
as §1

A short description of test [10]: BET inhibitor-based combinations targeting novel dependencies in MECOM-rearranged (r) AML: AML-194 cell line (AID 2202237; further: potency means the concentration at half of the fitted maximal effect; nearly all actives have a fitted effect of over 40% in size). Summed up: as §1

Results filed as inconclusive are left out. Calls of active or inactive are those of the source. The call rests on the fitted dose curve; in most records, active means well fitted curve in the direction sought with a large enough effect; inconclusive means small, poorly fitted or top-dose-only effect, or another doubt; inactive means no such curve, though single readings can be large; an effect the other way counts as inactive or inconclusive.

Regarding `N#CC(CCCN1CCC(O)(c2ccc(Cl)cc2)CC1)(c1ccccc1)c1ccccc1`, the Potency entry in [1], in [2] and in test [3] was “inactive” each time.

As for `O=C(NC1(c2ccccc2)CC1)c1c(CN2CCC(N3CCCCC3)CC2)c(-c2cccc(C(F)(F)F)c2)nc2cc(Br)ccc12`, the Potency entry in [1], in test [2] and in test [3] was “inactive” each time.

As for `CCCSc1nc(N[C@@H]2C[C@H]2c2ccc(F)c(F)c2)c2nnn([C@@H]3C[C@H](OCCO)[C@@H](O)[C@H]3O)c2n1`, the Potency result in test [1], in test [2] and in test [3] was “inactive” throughout.

Take `CC1CCN(C(c2ccc(F)cc2)c2ccc(C(C)C(=O)O)cc2-c2ccc(C(F)(F)F)cc2)CC1` (stereo not drawn): the Potency entry in test [1], in [2] and in test [3] was “inactive” each time.

Regarding `NC(=O)N1CCC(CC(=O)N2CCC(C3c4ncc(Br)cc4CCc4cc(Cl)cc(Br)c43)CC2)CC1` (stereo not drawn), the Potency result in test [1], in test [2] and in test [3] was “inactive” in each case.

For `CC(C)(C(=O)NCC(F)(F)C(F)(F)F)C(=O)NC1C(=O)Nc2ccccc2-c2ccccc21` (stereo not drawn), the Potency result in test [1], in test [2] and in test [3] was “inactive” in each case.

As for `O=C(NC1Cc2ccccc2N(C[C@@H](O)CO)C1=O)c1cc2cc(Cl)sc2[nH]1` (stereo partly drawn), the Potency result in test [1], in [2] and in [3] was “inactive” each time.

Regarding `CCc1ccccc1OC[C@@H](O)CN[C@H]1CCCc2ccccc21`, the Potency result in test [1], in test [2] and in [3] was “inactive” throughout.

As for `Cc1cn(-c2cc(NC(=O)c3ccc(C)c(Nc4nccc(-c5cnccn5)n4)c3)cc(C(F)(F)F)c2)cn1`, the Potency result in test [1], in test [2] and in [3] was “inactive” throughout.

Take `O=C(NCc1nc2ccccc2c(=O)n1-c1ccc(F)cc1)Nc1ccc(Cl)c(C(F)(F)F)c1`: the Potency entry in test [1], in test [2] and in test [3] was “inactive” throughout.

Turning to `Cc1cn(C2C=CC(CO)O2)c(=O)[nH]c1=O` (stereo not drawn), the Potency result in test [1], in test [2] and in test [3] was “inactive” in each case.

For the molecule `O=C(c1ccccc1)c1ccc2nc(NC(=O)c3csc(C4CCN(c5ncnc6ccsc56)CC4)n3)[nH]c2c1`, the Potency result in test [1], in test [2] and in test [3] was “inactive” in each case.

For `C[C@@H](CN1CCC(n2c(=O)[nH]c3cc(Cl)ccc32)CC1)NC(=O)c1ccc2ccccc2c1`, the Potency entry in test [1], in [2] and in test [3] was “inactive” in each case.

For the molecule `CN(C)CC(=O)Nc1ccc2[nH]c(=O)c3ccccc3c2c1`, the Potency result in test [1], in test [2] and in test [3] was “inactive” in each case.

For `CC(=O)OC12COC1CC(O)C1(C)C(=O)C(O)C3=C(C)C(OC(=O)C(O)C(NC(=O)OC(C)(C)C)c4ccccc4)CC(O)(C(OC(=O)c4ccccc4)C21)C3(C)C` (stereo not drawn), the Potency entry in test [1], in test [2] and in [3] was “inactive” in each case.

`CC(=O)Nc1nc2c(Oc3cc(-c4ccc(C(F)(F)F)cc4)ncn3)cccc2s1`: the Potency result in test [1], in [2] and in [3] was “inactive” in each case.

For the molecule `CC[C@H](C)[C@H]1O[C@]2(CC[C@@H]1C)C[C@@H]1C[C@@H](C/C=C(\C)[C@@H](O[C@H]3C[C@H](OC)[C@@H](O[C@H]4C[C@H](OC)[C@@H](O)[C@H](C)O4)[C@H](C)O3)[C@@H](C)/C=C/C=C3\CO[C@@H]4[C@H](O)C(C)=C[C@@H](C(=O)O1)[C@]34O)O2`, the Potency result in test [1], in test [2] and in test [3] was “inactive” each time.

For the molecule `CCN(CC)CCN(Cc1ccc(-c2ccc(C(F)(F)F)cc2)cc1)C(=O)Cn1c(SCc2ccc(F)cc2)nc(=O)c2c1CCC2`, the Potency entry in test [1], in test [2] and in [3] was “inactive” in each case.

For `CC(C)(C)c1ccc(CN2CCN(C(c3ccccc3)c3ccc(Cl)cc3)CC2)cc1` (stereo not drawn), the Potency entry in test [1] and in test [3] was “inactive” each time. The Potency in [2] was 31.6 µM (active).

Turning to `CCOC(=O)Nc1nc2ccccc2[nH]1`, the Potency result in test [1], in test [2] and in test [3] was “inactive” each time.

Consider `CCCC1(CCC)CCC2(CCN(CCCN(CC)CC)C2)CC1`, for which the Potency result in test [1], in test [2] and in [3] was “inactive” throughout. Moreover, the Potency in test [4] is 5.9 µM (active); in [5], 7.42 µM (active); in test [6], 6.61 µM (active); in test [7] it was 4.68 µM (active); in [8] it was 8.33 µM (active); in test [9] it was 9.34 µM (active). Moreover, the Potency in [10] is 9.34 µM (active).

Consider `CN(C)Cc1ccc(-c2cnn3c(-c4cccc(NC(=O)c5cccc(C(F)(F)F)c5)c4)ccnc23)cc1`, for which the Potency result in [1], in [2] and in test [3] was “inactive” throughout.

As to `Cc1ccc(C(=O)N(CCCN)C(c2nc3cc(Cl)ccc3c(=O)n2Cc2ccccc2)C(C)C)cc1` (stereo not drawn), the Potency entry in test [1], in test [2] and in [3] was “inactive” in each case.

On to `O=C(NC1CCN(CCCCC2(C(=O)NCC(F)(F)F)c3ccccc3-c3ccccc32)CC1)c1ccccc1-c1ccc(C(F)(F)F)cc1`, for which the Potency entry in test [1], in [2] and in test [3] was “inactive” each time.

Take `COc1ccc2cc1Oc1ccc(cc1)C[C@H]1c3c(cc4c(c3Oc3cc5c(cc3OC)CCN(C)[C@@H]5C2)OCO4)CCN1C`: the Potency entry in [1], in test [2] and in test [3] was “inactive” in each case.

In the case of `Cc1ccc2nc(NC(=O)CSc3nc4c(c(=O)n3-c3ccc(F)cc3)SCC4)sc2c1`, the Potency entry in test [1], in test [2] and in test [3] was “inactive” in each case.

`CCOc1cc(C(C)(C)C)ccc1C1=NC(C)(c2ccc(Cl)cc2)C(C)(c2ccc(Cl)cc2)N1C(=O)N1CCN(CCCS(C)(=O)=O)CC1` (stereo not drawn): the Potency result in [1], in test [2] and in test [3] was “inactive” in each case.
